The list shows a part of the results. The true hit rate is not given.
Target: furin, P09958
Assay: furin cleavage Z-score vs untreated control; higher = more cleavage, active = 3.5 or more, inactive = 1 or less, 8 variable residues between constant flanks
Summary of the method: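 In 50 mM HEPES pH 7.5 with CaCl2 and NaCl, purified furin was incubated with bead-anchored 8-mer peptide–cDNA fusions at 1:10 enzyme:substrate in 0.01 ml. Incubation times were 7.5, 15 and 30 min. DNA set free by cleavage was adapter-tagged by PCR and sequenced, with read counts taken as abundance. Log counts relative to furin-free reactions, after lowess adjustment and median absolute deviation scaling, form the cleavage Z-score.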

furin, P09958, sequence (P09958 whole entry): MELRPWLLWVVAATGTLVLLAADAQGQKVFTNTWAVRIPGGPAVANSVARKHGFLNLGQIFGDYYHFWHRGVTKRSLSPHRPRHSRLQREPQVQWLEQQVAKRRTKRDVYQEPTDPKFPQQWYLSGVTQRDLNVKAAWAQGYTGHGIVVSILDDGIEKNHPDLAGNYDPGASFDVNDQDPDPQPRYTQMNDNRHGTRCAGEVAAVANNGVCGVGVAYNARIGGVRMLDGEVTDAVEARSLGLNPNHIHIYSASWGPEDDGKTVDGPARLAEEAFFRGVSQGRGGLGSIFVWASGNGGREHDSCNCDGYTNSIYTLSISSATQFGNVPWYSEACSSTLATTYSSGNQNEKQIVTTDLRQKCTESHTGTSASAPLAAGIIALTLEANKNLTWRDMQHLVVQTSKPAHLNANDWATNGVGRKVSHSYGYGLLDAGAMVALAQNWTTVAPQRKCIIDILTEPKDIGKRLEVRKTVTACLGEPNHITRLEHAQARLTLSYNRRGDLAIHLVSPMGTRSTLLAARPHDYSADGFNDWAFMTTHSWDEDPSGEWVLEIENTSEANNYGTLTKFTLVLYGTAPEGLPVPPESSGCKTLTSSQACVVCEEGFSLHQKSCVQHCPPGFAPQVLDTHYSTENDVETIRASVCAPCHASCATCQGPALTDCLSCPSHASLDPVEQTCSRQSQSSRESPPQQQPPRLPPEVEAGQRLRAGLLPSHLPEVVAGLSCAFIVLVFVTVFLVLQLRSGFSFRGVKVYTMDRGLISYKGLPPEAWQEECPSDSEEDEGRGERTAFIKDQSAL

Row | Sequence | furin cleavage Z-score (7.5 min) | furin cleavage Z-score (15 min) | furin cleavage Z-score (30 min)
1 | CAGYRRCRASAGNASASA [HC1508] | 0.58 (inactive) | -0.0246 (inactive) | 0.472 (inactive)
2 | CAWKKPDYEPAGNASASA [HC1311] | -0.0824 (inactive) | -0.0771 (inactive) | 0.0457 (inactive)
3 | CAKKNKRNTNAGNASASA [HC165] | 4.17 (active) | 6.77 (active) | 5.31 (active)
4 | CAPVPPPRKKAGNASASA [HC1322] | 0.00444 (inactive) | 1.55 | 0.99 (inactive)
5 | CAPKPQKKNKAGNASASA [HC163] | -1.39 (inactive) | -0.337 (inactive) | -0.509 (inactive)
6 | CAARLIVFPDAGNASASA [HC1449] | -1.5 (inactive) | -0.858 (inactive) | -0.313 (inactive)
7 | CAYRHRKKRNAGNASASA [FS-902] | 2.85 | 1.03 | -0.551 (inactive)
8 | CAPQKKNKRNAGNASASA [HC164] | 5.11 (active) | 6.33 (active) | 5.55 (active)
9 | CAKKKRMAMAAGNASASA [FS-2867] | -0.103 (inactive) | 0.494 (inactive) | 1.89
10 | CAKKMRVWRDAGNASASA [FS-674] | 4.34 (active) | 5.37 (active) | 5.78 (active)
11 | CANKRNTNRRAGNASASA [HC166] | 0.476 (inactive) | 1.53 | -0.249 (inactive)
12 | CAKTTRKKRNAGNASASA [FS-263] | 7.57 (active) | 8.3 (active) | 5.21 (active)
13 | CAVECCSMSYAGNASASA [HC2012] | 0.483 (inactive) | 1.15 | 0.164 (inactive)
14 | CAAETHVTGGAGNASASA [HC352] | -0.704 (inactive) | -0.0263 (inactive) | -0.814 (inactive)
15 | CASHITAEAAAGNASASA [HC1250] | -0.151 (inactive) | -1.71 (inactive) | -1.91 (inactive)
16 | CADNVTPIDTAGNASASA [HC1435] | -0.0484 (inactive) | -0.00567 (inactive) | -0.908 (inactive)
17 | CAIASWAIKWAGNASASA [HC515] | -0.183 (inactive) | 0.294 (inactive) | -1.7 (inactive)
18 | CALIHLHQNIAGNASASA [HC505] | 0.141 (inactive) | -1.53 (inactive) | 0.884 (inactive)
19 | CAVHCCSMSYAGNASASA [HC2015] | 0.313 (inactive) | -1.84 (inactive) | 0.688 (inactive)
20 | CAPQLPGIPFAGNASASA [HC1161] | -0.711 (inactive) | -1.22 (inactive) | 0.14 (inactive)
21 | CATNPCSGSWAGNASASA [HC1861] | -0.962 (inactive) | -0.755 (inactive) | -0.828 (inactive)
22 | CAEEVTSTWVAGNASASA [HC2172] | -0.33 (inactive) | 0.0818 (inactive) | 0.598 (inactive)

Row | Sequence | furin cleavage Z-score (7.5 min) | furin cleavage Z-score (15 min) | furin cleavage Z-score (30 min)
23 | CAKTLRTKRNAGNASASA [FS-1352] | 9.31 (active) | 8.38 (active) | 6.89 (active)
24 | CAKKMRNKRNAGNASASA [FS-42] | 10.5 (active) | 10.9 (active) | 9.3 (active)
25 | CASTPCSAWLAGNASASA [HC2548] | -0.0997 (inactive) | -0.849 (inactive) | -0.533 (inactive)
26 | CADREVPCHRAGNASASA [HC2431] | 0.898 (inactive) | 1.78 | 1.29
27 | CATTPCSGSWAGNASASA [HC54] | -0.34 (inactive) | -3.09 (inactive) | -0.396 (inactive)
28 | CAPPCVIGGAAGNASASA [HC444] | -0.324 (inactive) | -0.267 (inactive) | 0.0653 (inactive)
29 | CARRRRYALSAGNASASA [FS-2801] | 5.16 (active) | 9.42 (active) | 8.62 (active)
30 | CARRRRLRTAAGNASASA [FS-1786] | 2.03 | 3.9 (active) | 4.2 (active)
31 | CARRRRYAVAAGNASASA [FS-3232] | 4.58 (active) | 6.75 (active) | 6.05 (active)
32 | CARRRRYKKKAGNASASA [FS-2182] | -0.133 (inactive) | -0.187 (inactive) | -0.000733 (inactive)
33 | CARRRRYEGHAGNASASA [FS-2235] | 0.411 (inactive) | 0.839 (inactive) | -0.246 (inactive)
34 | CARRRRLYWGAGNASASA [FS-1787] | -0.939 (inactive) | 0.513 (inactive) | -1.89 (inactive)
35 | CALIARDQLEAGNASASA [HC1587] | 1.19 | -0.286 (inactive) | 0.308 (inactive)
36 | CAGRQRKPRPAGNASASA [FS-658] | -0.103 (inactive) | -1.02 (inactive) | -0.398 (inactive)
37 | CACRARGMRAAGNASASA [FS-15] | -0.759 (inactive) | -0.9 (inactive) | -0.752 (inactive)
38 | CAGTQRLTRAAGNASASA [FS-438] | 5.42 (active) | 7.11 (active) | 7.04 (active)
39 | CAGRSRASRGAGNASASA [FS-1591] | 0.169 (inactive) | 0.355 (inactive) | 0.871 (inactive)
40 | CAGHSRSRRAAGNASASA [FS-241] | 9.52 (active) | 9.9 (active) | 7.81 (active)
41 | CAGRDAVILLAGNASASA [HC595] | -0.947 (inactive) | -0.587 (inactive) | -0.719 (inactive)
42 | CAGRSRRPRLAGNASASA [FS-594] | 5.82 (active) | 7.31 (active) | 7.21 (active)
43 | CAGRSRSRRAAGNASASA [FS-1205] | 11.2 (active) | 9.2 (active) | 6.8 (active)
44 | CAMERCSQHLAGNASASA [HC1713] | 1.58 | 0.689 (inactive) | 1.89

— the supplement of paper PMC3545927
